Test [1] addresses Glutathione peroxidase 1 (Homo sapiens) (UniProt P07203). Description: Primary qHTS Assay for Inhibitors of Recombinant Selenoprotein Glutathione Peroxidase 1 (GPX1) (AID 1845191). Also: nearly all actives have a fitted effect of over 65% in size. The method, boiled down:
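GR-coupled assay: compounds preincubated 30 min at room temperature with GPX1, then reaction started with CHP; final 10 nM GPX1, 1 mM GSH, 0.5 mM CHP, 0.5 mM NADPH, 100 nM GR, 0.01% BSA, pH 7.5 Tris buffer. NADPH fluorescence (340/450 nm) read at 0 and 15 min.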

For test [2], the target named is Phospholipid hydroperoxide glutathione peroxidase GPX4 (Homo sapiens) (UniProt P36969). Description: Primary qHTS Assay for Inhibitors of Recombinant Selenoprotein Glutathione Peroxidase 4 (GPX4) (AID 1845192). Also: nearly all actives have a fitted effect of over 65% in size. The method, boiled down: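 GR-coupled assay: recombinant GPX4 preincubated 30 min with compound at room temperature; final 200 nM GPX4, 1 mM GSH, 0.5 mM cumene hydroperoxide, 0.5 mM NADPH, 100 nM GR, 0.01% BSA, pH 7.5 Tris. NADPH fluorescence (340/450 nm) read at 0 and 15 min.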
Chain of Phospholipid hydroperoxide glutathione peroxidase GPX4 (Homo sapiens) (P36969 whole entry, looked up): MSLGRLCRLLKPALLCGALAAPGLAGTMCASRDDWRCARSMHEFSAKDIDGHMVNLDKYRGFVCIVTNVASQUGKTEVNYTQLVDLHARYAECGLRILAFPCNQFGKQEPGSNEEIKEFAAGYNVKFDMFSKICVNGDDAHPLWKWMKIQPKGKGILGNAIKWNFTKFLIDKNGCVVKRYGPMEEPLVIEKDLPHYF
Background: In qHTS, concentration-response curves come from the screen itself.

In test [3] the target is Luciferin 4-monooxygenase (Photinus pyralis) (UniProt P08659). Description: Primary firefly luciferase (FLuc) qHTS assay for identification of artifact compounds. (AID 1845220). Also: nearly all actives have a fitted effect of over 60% in size. The essentials: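 D-luciferin and ATP (10 uM each, final) in Tris acetate buffer pH 7.6 were incubated with compounds for 15 min at room temperature. The reaction was started with 10 nM Photinus pyralis luciferase and luminescence read after 5 min. Percent inhibition was fitted to a 4-parameter Hill equation.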

A short description of test [4]: Primary fluorescence-based thiol-reactive (MSTI) qHTS assay for identification of artifact compounds. (AID 1845221). Also: nearly all actives have a fitted effect of over 65% in size. Also: potency is read from the fitted curve at half-maximal effect. The method, boiled down:
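MSTI probe at 4 uM final in 2% DMSO/PBS pH 7.4; compounds, 1 h at room temperature in dark. Fluorescence Ex/Em 525/598 nm, normalised to Acetyl-MSTI and MSTI, fitted to 4-parameter Hill.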

Test [5] in a line: NCATS anti-infectives library activity on HEK293 viability as a counter-qHTS vs the C. elegans viability qHTS (AID 1745854).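 Also: HEK293 cells exposed to compounds for 24 hr before the viability read.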 The essentials: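 HEK293 cells (1,500/well) exposed 24 hr at 37C to 1:5 titrations, up to 41.7 uM final; counter-screen to a C. elegans viability qHTS. Viability by CellTiter-Glo luminescence after 10 min at room temperature; digitonin as control.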
A short description of test [6]: Quantitative High-Throughput drug screen in 47 multiple myeloma cell lines against the NCATS MIPE library collection: FR4_PLB cell viability assay (AID 1918924; also: nearly all actives have a fitted effect of over 35% in size; also: potency is read from the fitted curve at half-maximal effect). The method, boiled down: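 Myeloma cell lines, 500 cells per well, exposed to MIPE 4.0 library compounds for 48 h at 37C, 5% CO2. Viability from ATP by CellTiter-Glo luminescence; normalised to DMSO (100%) and media-only (0%) wells.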

The subject of test [7] is Nanoluciferase (engineered Oplophorus gracilirostris luciferase). The experiment in a line: Primary Nanoluciferase (NLuc) qHTS assay for identification of artifact compounds. (AID 1845222). Also: series mostly up to about 54 µM. The essentials: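 Diluted conditioned medium from NLuc-expressing S16 cells treated with compounds for 15 min at room temperature, then Nano-Glo substrate added; luminescence read after 5 min. Percent inhibition versus no-enzyme and DMSO controls fitted to 4-parameter Hill equation.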

Test [8] is described as follows: Primary redox qHTS assay for identification of artifact compounds. (AID 1845223). The essentials:
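Amplex Red (25 uM) and HRP (250 mU/mL) in HBSS, with compounds for 15 min, then 250 uM DTT for 30 min, room temperature, dark. Fluorescence 525/598 nm read; normalized to DMSO and 10 uM DA3003; Hill fit.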

Test [9] concerns the target Metallo-beta-lactamase type 2 (Klebsiella pneumoniae) (UniProt C7C422). Description: qHTS to identify inhibitors of the New Delhi Metallo-beta-lactamase (NDM): assay validation screen against the NCATS LOPAC Collection (AID 1794843).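 Also: nitrocefin turnover by NDM-1 measured as 485 nm absorbance at plateau; series mostly up to about 38 µM.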 The method, boiled down: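 Nitrocefin hydrolysis (50 uM substrate stock) by NDM-1, 2 nM final, was followed by 485 nm absorbance after compound preincubation; buffer was 50 mM HEPES pH 7.0, 1 uM ZnSO4, 0.01% Tween20.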

Values joined by “and” are separate entries in the source; they are usually repeats but may differ in a detail not shown here. Equal values may be shown once. Results filed as inconclusive are left out. Active and inactive are the calls of the source. Calls follow the shape of the dose curve; as a rule, active = well fitted curve in the direction sought with a large enough effect; inconclusive = small, poorly fitted or top-dose-only effect, or another doubt; inactive = no such curve, though single readings can be large; an effect the other way counts as inactive or inconclusive.

Chain of Glutathione peroxidase 1 (Homo sapiens) (P07203 whole entry, looked up): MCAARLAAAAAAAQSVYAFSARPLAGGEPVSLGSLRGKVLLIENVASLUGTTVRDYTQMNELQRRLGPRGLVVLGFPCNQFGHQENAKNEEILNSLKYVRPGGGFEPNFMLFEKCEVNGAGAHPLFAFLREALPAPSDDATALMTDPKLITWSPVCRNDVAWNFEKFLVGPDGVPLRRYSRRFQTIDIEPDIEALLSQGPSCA
Chain of Metallo-beta-lactamase type 2 (Klebsiella pneumoniae) (C7C422 whole entry, looked up): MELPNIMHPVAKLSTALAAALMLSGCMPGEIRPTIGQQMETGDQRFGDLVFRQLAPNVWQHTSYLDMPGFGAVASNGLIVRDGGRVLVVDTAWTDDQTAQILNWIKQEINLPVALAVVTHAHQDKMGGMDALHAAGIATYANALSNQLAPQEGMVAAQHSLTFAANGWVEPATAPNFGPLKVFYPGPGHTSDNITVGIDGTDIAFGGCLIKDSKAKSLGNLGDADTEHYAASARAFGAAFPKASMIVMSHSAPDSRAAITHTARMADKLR

In the case of `CCCCCCCCCC(=O)N[C@@H](Cc1c[nH]c2ccccc12)C(=O)N[C@H](CC(N)=O)C(=O)N[C@@H](CC(=O)O)C(=O)N[C@@H]1C(=O)NCC(=O)N[C@@H](CCCN)C(=O)N[C@@H](CC(=O)O)C(=O)N[C@H](C)C(=O)N[C@@H](CC(=O)O)C(=O)NCC(=O)N[C@H](CO)C(=O)N[C@@H]([C@@H](C)CC(=O)O)C(=O)N[C@@H](CC(=O)c2ccccc2N)C(=O)O[C@@H]1C`, the Potency entry in test [1], in test [2], in [3] and in [4] was “inactive” in each case.
Regarding `CC(C)[C@H](C(=O)Nc1ccc(C(=O)NO)cc1)c1ccccc1`, the Potency result in test [5], in [1] and in [2] was “inactive” in each case. In addition, the Potency in test [6] is 0.372 µM (active).
Turning to `O=C(O)[C@H](Cc1c[nH]c2ccccc12)N1C(=O)c2ccccc2C1=O`, the Potency result in test [1] and in test [2] was “inactive” each time.
With `CC[C@H](CO)Nc1nc(NCc2ccccc2)c2ncn(C(C)C)c2n1`, the Potency entry in test [1] and in [2] was “inactive” each time.
With `CNC(=O)c1ccc(-c2cnc3ncc(Cc4ccc5ncccc5c4)n3n2)cc1F`, the Potency result in test [1], in test [2], in test [3], in [4], in [7] and in [8] was “inactive” each time.
Consider `COc1cc(OC2CCN(C)CC2)ccc1Nc1ncc2c(n1)n(C1CCCC1)c(=O)n2C`, for which the Potency result in test [1] and in [2] was “inactive” throughout.
For `CN(C1CCc2c(c3ccccc3n2CC(=O)O)C1)S(=O)(=O)c1ccc(F)cc1` (stereo not drawn), the Potency entry in test [1], in test [2], in test [3], in test [7] and in [8] was “inactive” each time. The Potency in test [4] was 2.67 µM (active) and 2.12 µM (active).
For the molecule `O=c1c2ccccc2nc2n1CCc1c-2[nH]c2ccccc12`, the outcome in test [9] was inactive. Besides, the Potency result in test [1], in test [2], in test [4], in test [8] and in test [6] was “inactive” throughout.
For `Cn1cc(-c2ccncc2)c(-c2ccc(OCc3ccc4ccccc4n3)cc2)n1`, the Potency result in test [1], in test [2], in test [3], in test [4] and in test [7] was “inactive” throughout.
For `C=CC(=O)Nc1cc2c(Nc3ccc(F)c(Cl)c3)ncnc2cc1OCCCN1CCOCC1`, the Potency entry in [1] and in test [2] was “inactive” each time.
With `O=C(NCCCNc1nc(Nc2cccc(NC(=O)N3CCCC3)c2)ncc1I)c1cccs1`, the Potency entry in test [1] and in [2] was “inactive” throughout.
As for `COc1cc2c(Oc3ccc4[nH]c(C)cc4c3F)ncnc2cc1OCCCN1CCCC1`, the Potency entry in test [1], in [2] and in test [3] was “inactive” in each case.
Consider `CN1c2cc(O)c(N=NC(N)=O)cc2CC1S(=O)(=O)O` (stereo not drawn), for which the Potency entry in test [1] and in test [2] was “inactive” in each case.
`CN(C)CCCN=c1c2ccccc2n(C)c2[nH]c(=O)n(C)c(=O)c12`: the Potency result in test [1] and in test [2] was “inactive” each time.
`C#Cc1cccc(Nc2ncnc3cc(OC)c(OCCCCCCC(=O)NO)cc23)c1`: the Potency result in [1], in test [2], in test [3], in [4], in test [7] and in [8] was “inactive” throughout. In [6], the Potency is 0.0743 µM (active).
As for `COc1cc2c(Oc3ccc(NC(=O)C4(C(=O)Nc5ccc(F)cc5)CC4)cc3F)ccnc2cc1OCCCN1CCOCC1`, the Potency result in [1], in test [2], in [3], in [4], in test [7] and in test [8] was “inactive” each time. Besides, the Potency in [6] is 14.8 µM (active).
As for `CCCn1c(=O)c2[nH]c(-c3cnn(Cc4cccc(C(F)(F)F)c4)c3)nc2n(CC)c1=O`, the Potency entry in [1], in test [2], in test [3], in test [4], in [7] and in [8] was “inactive” each time. Further, the Potency in [6] is 5.9 µM (active).
In the case of `CC(=O)Nc1nc(C)c(-c2ccc(Cl)c(S(=O)(=O)NCCO)c2)s1`, the Potency result in test [1], in test [2], in [3], in test [4], in test [7] and in [8] was “inactive” each time. Further, the Potency in test [6] was 13.2 µM (active).
Consider `CC(C)CC(=O)Nc1n[nH]c2c1CN(C(=O)C1CCN(C)CC1)C2(C)C`, for which the Potency entry in [1], in test [2], in test [3], in [4], in [7] and in test [8] was “inactive” in each case. Besides, the Potency in test [6] is 1.66 µM (active).
Turning to `Cc1nc(N)ncc1-c1nc(N2CCOCC2)c2sc(C(C)(C)O)cc2n1`, the Potency entry in test [1], in test [2], in test [3], in test [4], in [7] and in [8] was “inactive” in each case. Moreover, the Potency in test [6] is 8.33 µM (active).
Consider `CC(C)(O)c1cc2nc(-c3cnc(N)nc3)nc(N3CCOCC3)c2s1`, for which the Potency result in test [1], in [2], in test [3], in test [4], in test [7] and in test [8] was “inactive” each time. The Potency in [6] was 0.235 µM (active).
With `CS(=O)(=O)c1ccc(-c2cnc(N)c(C(=O)Nc3ccccc3)n2)cc1`, the Potency result in test [1], in test [2], in test [3], in test [4] and in [8] was “inactive” throughout.
As for `COc1ccc2c(OCc3nnc4ccc(-c5ccccc5)nn34)ccnc2c1`, the Potency entry in test [1], in test [2], in test [3], in test [4], in [7] and in [8] was “inactive” in each case. The Potency entry in test [6] was “inactive”.
In the case of `N#CCNC(=O)c1ccc(-c2ccnc(Nc3ccc(N4CCOCC4)cc3)n2)cc1`, the Potency entry in test [1], in [2], in [3], in test [7] and in test [8] was “inactive” in each case. For the same molecule, the Potency was 1.5 µM (active) in test [4] and 20.9 µM (active) in test [6].
As to `O=C(Nc1nc2cccc(-c3ccc(CN4CCS(=O)(=O)CC4)cc3)n2n1)C1CC1`, the Potency result in [1], in test [2], in test [3], in test [4], in test [7] and in test [8] was “inactive” in each case. In addition, the Potency in test [6] was 9.35 µM (active).
Turning to `Cc1ccc2nc(NC(=O)CSc3nc4c(c(=O)n3-c3ccccc3)SCC4)sc2c1`, the Potency entry in test [1], in test [2], in [3], in test [4], in test [7] and in [8] was “inactive” throughout. Further, the Potency in test [6] is 5.9 µM (active).
Take `COc1ccc2c(c1)CC[C@@H](CN(C)CC(=O)O)[C@H]2c1ccccc1`: the Potency entry in test [1], in [2], in test [3], in test [4], in test [7] and in [8] was “inactive” each time. In addition, the Potency in test [6] was 1.05 µM (active).
Turning to `COc1cc(C(=O)N2CCC(N3CCN(C)CC3)CC2)ccc1Nc1ncc2c(n1)N(C)c1ccccc1C(=O)N2C`, the Potency result in [1], in test [2], in test [3], in test [4], in test [7] and in test [8] was “inactive” each time. Moreover, the Potency in [6] was 3.72 µM (active).
For `COc1ccc(OC)c(-c2nnc3ccc(-c4ccc(OC)c(O[C@@H]5CCOC5)c4)nn23)c1`, the Potency entry in test [1], in test [2], in test [3], in test [4], in test [7] and in test [8] was “inactive” each time. Further, the Potency in test [6] is 11.8 µM (active).
`C1Cc2[nH]nc(-c3nn[nH]n3)c2C1`: the Potency result in [1], in test [2], in test [3], in test [4], in test [7] and in [8] was “inactive” each time. In test [6], the Potency result is “inactive”.
